PubChem BioAssay (NCATS)
Inconclusive results are not listed. Entries that show only a call come without a potency. Unmarked numbers belong to inactive results. Activity calls are given as the source filed them. Calls come from the whole dose curve; as a rule, active = well fitted curve in the direction sought with a large enough effect; inconclusive = small, poorly fitted or top-dose-only effect, or another doubt; inactive = no such curve, though single readings can be large; an effect the other way counts as inactive or inconclusive.

How the values were obtained:
[1] = qHTS of pediatric cancer cell lines to identify multiple opportunities for drug repurposing: Primary screen for Rh30 cells (AID 1347107); note: series mostly up to about 46 µM; nearly all actives have a fitted effect of over 75% in size
Method in brief: (§1)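 Viability after 48 h compound treatment at 37C, 500-1,000 cells/well, read as ATP luminescence with CellTiter-Glo. Primary screens used 11-point (MIPE, 0.78 nM-46 µM) or 8-point (NPC, 0.59 nM-46 µM) final concentrations; follow-up screens used 11-point dilutions.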

[2] = qHTS of pediatric cancer cell lines to identify multiple opportunities for drug repurposing: Primary screen for Rh41 cells (AID 1347108);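 note: series mostly up to about 46 µM; luminescence drop marks cytotoxic hits; nearly all actives have a fitted effect of over 70% in size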
Method in brief: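 Plated cells (500-1,000 per well, growth media) were allowed to settle for 5 hours, treated with compound dilutions for 48 hours, then lysed with CellTiter-Glo for 15 min at room temperature before luminescence reading.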

[3] = qHTS of pediatric cancer cell lines to identify multiple opportunities for drug repurposing: Confirmatory screen for NB1643 cells (AID 1347109); note: nearly all actives have a fitted effect of over 45% in size; note: potency is the fitted concentration of half-maximal effect
Method in brief: as §1

[4] = qHTS of pediatric cancer cell lines to identify multiple opportunities for drug repurposing: Confirmatory screen for A673 cells (AID 1347110); note: nearly all actives have a fitted effect of over 65% in size; note: potency is the fitted concentration of half-maximal effect
Method in brief: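 Concentration-response curves came straight from titrations: 11 points (0.78 nM to 46 µM) for MIPE and several concentrations (0.59 nM to 46 µM) for NPC in primary, 11 points in follow-up. Readout: ATP luminescence at 48 h.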

[5] = qHTS of pediatric cancer cell lines to identify multiple opportunities for drug repurposing: Confirmatory screen for SK-N-MC cells (AID 1347111);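 note: cells exposed to compound for 48 h before the readout; nearly all actives have a fitted effect of over 70% in size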; note: potency is the fitted concentration of half-maximal effect
Method in brief: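 SK-N-MC cells at 500-1,000 cells/well in growth media were pre-incubated 5 h, then exposed to compounds at 11-point dilutions for 48 h at 37 degrees C, 5% CO2. Viability was read as CellTiter-Glo luminescence.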

[6] = qHTS of pediatric cancer cell lines to identify multiple opportunities for drug repurposing: Confirmatory screen for BT-12 cells (AID 1347112); note: nearly all actives have a fitted effect of over 55% in size; note: potency is the fitted concentration of half-maximal effect
Method in brief: as §1

[7] = qHTS of pediatric cancer cell lines to identify multiple opportunities for drug repurposing: Confirmatory screen for DAOY cells (AID 1347114); note: nearly all actives have a fitted effect of over 65% in size
Method in brief: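 Viability measured as metabolically active cells via CellTiter-Glo luminescence following 48 hours of compound exposure, 11-point dilutions in confirmatory testing. 500-1,000 cells/well plated 5 hours before dosing; controls were DMSO and 2.3 µM bortezomib.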

[8] = qHTS of pediatric cancer cell lines to identify multiple opportunities for drug repurposing: Confirmatory screen for NB-EBc1 cells (AID 1347115); note: nearly all actives have a fitted effect of over 45% in size
Method in brief: as §1

[9] = qHTS of pediatric cancer cell lines to identify multiple opportunities for drug repurposing: Confirmatory screen for LAN-5 cells (AID 1347113); note: potency is the fitted concentration of half-maximal effect; nearly all actives have a fitted effect of over 65% in size
Method in brief: as §1

[10] = qHTS of pediatric cancer cell lines to identify multiple opportunities for drug repurposing: Confirmatory screen for SJ-GBM2 cells (AID 1347116); note: nearly all actives have a fitted effect of over 60% in size
Excerpt: Drug repurposing or repositioning has been offered as a strategy for drug development in oncology programs. This approach has special potential for childhood cancers and other rare or orphan diseases, where the expected return on new drug development has been a disincentive to pharmaceuticals.
In this project we exploit the poly-pharmacology of drugs to discover new indications via phenotypic screening of a panel of 19 well-characterized cell lines derived from solid tumors seen in children and adolescents. The goal is to identify approved drugs with previously unrecognized anticancer properties that has the potential to reveal new mechanisms and biological processes involved in carcinogenesis or drug resistance. We employed a titration-based paradigm (quantitative high-throughput screening or qHTS), where all compounds were tested at multiple concentrations for their effect on cell viability. Concentration-response curves (CRCs) were derived directly from the primary screen, and both potency and efficacy values were used to identify compounds with robust bioactivity profiles. We screened the NIH Chemical Genomics Center (NCGC) Pharmaceutical Collection (NPC) and Mechanism Interrogation Plate (MIPE) small molecule collections of approved and investigational compounds against these cell lines; and measured metabolically active cells after 48 hours of compound treatment as a proxy for cell viability.
Assay Submitter: Nathalia J. Martinez, National Center for Advancing Translational Sciences, National Institutes of Health, Rockville, MD, USA; email: natalia.martinez@nih.gov
[1] Shen, M et al. Quantitative high-throughput phenotypic screening of pediatric cancer cell lines identifies multiple opportunities for drug repurposing. Oncotarget 2017 Dec 19;9(4):4758-4772. PMID 29435139.
The cells were obtained from University of North Carolina (UNC), Pediatric Preclinical Testing Program (PPT), and Coriell Institute (CI).
qHTS cell viability assay:
Cells were assayed in growth media at a density of 500-1,000 cells/well. Five microliters of cells were dispensed into 1,536-well, white, solid-bottom, TC-treated plates (Greiner Bio One) using a multidrop dispenser and incubated at 37 degrees C, 5% CO2, under a humidified atmosphere for 5 hours. Twenty-three nanoliters of compounds and controls (neutral control DMSO or positive control bortezomib at final concentration of 2.3 µM) were subsequently transferred by Kalypsys pintool. For primary screens, the MIPE collection was tested at 11-point dilutions (final concentrations range from 0.78 nM to 46 µM) and the NPC collection at 8-point dilutions (final concentrations range from 0.59 nM to 46 µM). Compounds tested in follow-up screens were assayed at 11-point dilutions. Cells were incubated for 48 hours, followed by addition of 3 uL of CellTiter-Glo (Promega). After a 15 min incubation at room temperature, samples were analyzed for luminescence intensity using a ViewLux High-throughput CCD imager equipped with clear filters.

## O=C1Nc2ccc(Cl)cc2[C@@](C#CC2CC2)(C(F)(F)F)O1
[1]
  outcome: inactive
[2]
  Potency: inactive

## CCN(CC)CCOC(=O)C1(C2CCCCC2)CCCCC1
[1]
  outcome: inactive
[2]
  Potency: inactive

## C[C@H](N)[C@H](O)c1cccc(O)c1
[1]
  outcome: inactive
[2]
  Potency: inactive

## NS(=O)(=O)c1cc2c(cc1C(F)(F)F)NC(Cc1ccccc1)NS2(=O)=O (stereo unspecified)
[1]
  outcome: inactive
[2]
  Potency: inactive

## Oc1cn2c(n1)Nc1ccc(Cl)c(Cl)c1C2
[1]
  outcome: inactive
[2]
  Potency: inactive

## O=C1O[C@H]([C@@H](O)CO)C(O)=C1O
[1]
  outcome: inactive
[2]
  Potency: inactive

## COc1cc2[nH]c(=O)[nH]c(=O)c2cc1OC
[1]
  outcome: inactive
[2]
  Potency: inactive

## CC(C)(C(=O)O)c1ccc(C(O)CCCN2CCC(C(O)(c3ccccc3)c3ccccc3)CC2)cc1 (stereo unspecified)
[1]
  outcome: inactive
[2]
  Potency: inactive

## COc1ccc2c(c1)C(=O)N(CCc1ccc(S(=O)(=O)NC(=O)NC3CCCCC3)cc1)C(=O)C2(C)C
[1]
  outcome: inactive
[2]
  Potency: inactive

## CC(O)CN(CCN(CC(C)O)CC(C)O)CC(C)O (stereo unspecified)
[1]
  outcome: inactive
[2]
  Potency: inactive

## O=C(O)Cc1sc(-c2ccccc2)nc1-c1ccc(Cl)cc1
[1]
  outcome: inactive
[2]
  Potency: inactive

## C[C@H]1O[C@H](O[C@H]2[C@H](O)[C@@H](O)[C@@H](O[C@H]3[C@H](O)[C@@H](O)[C@H](O)O[C@@H]3CO)O[C@@H]2CO)[C@H](O)[C@@H](O)[C@@H]1N[C@H]1C=C(CO)[C@@H](O)[C@H](O)[C@H]1O
[1]
  outcome: inactive
[2]
  Potency: inactive

## [O-][n+]1cccc(CO)c1
[1]
  outcome: inactive
[2]
  Potency: inactive

## NC(=O)c1ncn([C@@H]2O[C@H](CO)[C@@H](O)[C@H]2O)n1
[1]
  outcome: inactive
[2]
  Potency: inactive

## O=C1NS(=O)(=O)c2ccccc21
[1]
  outcome: inactive
[2]
  Potency: inactive

## Nc1ncnc2c1ncn2[C@@H]1O[C@H](CO)[C@@H](O)[C@H]1O
[1]
  outcome: inactive
[2]
  Potency: inactive

## CCCCC(CC)COC(=O)c1ccccc1O (stereo unspecified)
[2]
  Potency: inactive

## CCN(CC)CCNC(=O)c1cc(Cl)c(N)cc1OC
[1]
  outcome: inactive
[2]
  Potency: inactive
[3]
  Potency: inactive
[4]
  Potency: inactive
[5]
  Potency: inactive
[6]
  Potency: inactive
[7]
  outcome: inactive
[8]
  Potency: inactive

## [Cl][In]([Cl])[Cl]
[1]
  outcome: inactive
[2]
  Potency: inactive

## CCCCC/C(C=O)=C\c1ccccc1
[1]
  outcome: inactive
[2]
  Potency: inactive
[3]
  Potency: 7.37 µM (active)
[4]
  Potency: 2.93 µM (active)
[5]
  Potency: 9.27 µM (active)
[6]
  Potency: 26.1 µM (active)
[9]
  Potency: 5.22 µM (active)
[7]
  outcome: inactive
[8]
  Potency: inactive
[10]
  Potency: inactive

## COc1ccccc1O
[1]
  outcome: inactive
[2]
  Potency: inactive

## COc1cc(C(=O)N2CCOCC2)cc(OC)c1OC
[1]
  outcome: inactive
[2]
  Potency: inactive

## CC1=C(CC(=O)O)c2cc(F)ccc2/C1=C\c1ccc(S(C)=O)cc1 (stereo unspecified)
[1]
  outcome: inactive
[2]
  Potency: inactive

## NCC(=O)CCC(=O)O
[1]
  outcome: inactive
[2]
  Potency: inactive

## CN1[C@@H]2CC[C@H]1CC(OC(=O)C(O)c1ccccc1)C2 (stereo partly specified)
[1]
  outcome: inactive
[2]
  Potency: inactive

## C[C@](N)(Cc1ccc(O)cc1)C(=O)O
[1]
  activity change, negative = cytotoxic: -4.89% [at 4.84 µM]
[2]
  activity change, negative = cytotoxic: -37.3% [at 4.84 µM]
[3]
  activity change, negative = cytotoxic: 4.45% [at 5.01 µM]
[5]
  activity change, negative = cytotoxic: 6.85% [at 5.01 µM]
[6]
  activity change, negative = cytotoxic: -3.72% [at 5.01 µM]
[7]
  activity change, negative = cytotoxic: 9.36% [at 5.01 µM]
[10]
  activity change, negative = cytotoxic: 8.57% [at 5.01 µM]

## Cc1cc(CC(=O)O)n(C)c1C(=O)c1ccc(Cl)cc1
[1]
  outcome: inactive
[2]
  Potency: inactive

## CNCC(O)c1ccc(O)c(O)c1 (stereo unspecified)
[2]
  Potency: inactive

## CC1=C(C/C=C(\C)CCC[C@H](C)CCC[C@H](C)CCCC(C)C)C(=O)c2ccccc2C1=O
[1]
  outcome: inactive
[2]
  Potency: inactive

## CCOc1ccc2ccccc2c1C(=O)N[C@@H]1C(=O)N2[C@@H]1SC(C)(C)[C@@H]2C(=O)O
[1]
  outcome: inactive
[2]
  Potency: inactive

## CCCCN1CCCC[C@H]1C(=O)Nc1c(C)cccc1C
[1]
  outcome: inactive
[2]
  Potency: inactive

## Cc1ncc([N+](=O)[O-])n1CC(O)CCl (stereo unspecified)
[1]
  outcome: inactive
[2]
  Potency: inactive

## Cc1cc2c(cc1S(N)(=O)=O)S(=O)(=O)CCC2
[1]
  outcome: inactive
[2]
  Potency: inactive

## CCN(CC)CCNC(C(=O)OCCC(C)C)c1ccccc1 (stereo unspecified)
[1]
  outcome: inactive
[2]
  Potency: inactive

## C[C@@H]1CN(c2c(F)c(F)c3c(=O)c(C(=O)O)cn(C4CC4)c3c2F)C[C@H](C)N1
[1]
  outcome: inactive
[2]
  Potency: inactive

## COc1ccc2[nH]c(S(=O)Cc3ncc(C)c(OC)c3C)nc2n1 (stereo unspecified)
[1]
  outcome: inactive
[2]
  Potency: inactive

## O=S(=O)(O)c1cc(I)c(O)c2ncccc12
[1]
  outcome: inactive
[2]
  Potency: inactive

## CN(C)CCC=C1c2ccccc2CCc2ccccc21
[1]
  outcome: inactive
[2]
  Potency: inactive

## OCC(O)CN1CCN(c2ccccc2)CC1 (stereo unspecified)
[2]
  Potency: inactive

## C[C@]12C[C@H](O)[C@H]3[C@@H](CCC4=CC(=O)CC[C@@]43C)[C@@H]1CC[C@@H]2C(=O)CO
[1]
  outcome: inactive
[2]
  Potency: inactive
